Only some compounds are listed: those with a hit (about 18% of all), similar ones and a draw of the others.
LDHA block: LDHA (human) enzyme inhibition | purified LDHA, NADH/diaphorase-resazurin fluorescence; stronger effect = lower value | activity change, % (values are at about 110 or 230 µM) | 480,000 compounds, 0.15% hits | P00338; in the data active means activity change below about -30%; inconclusive means mostly about -25% to -30%;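 further: plate controls were DMSO wells for no effect and wells without enzyme for full effect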
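Remaining NADH was detected by diaphorase (0.133 mg/mL) converting 37 µM resazurin to fluorescent resorufin, read at 0 and 20 minutes. The preceding 5-minute room-temperature reaction used 2 nM LDHA, 0.2 mM sodium pyruvate and 0.06 mM NADH at pH 7.4.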
DT40 TDP1 CPT: DT40-hTDP1 cell growth loss with CPT | 420,000 compounds, 12% hits | chicken DT40 Tdp1-/-;hTDP1 cells + 20 nM CPT, ATP luminescence, 48 h | Potency, µM (highest dose often 46.2 µM), inactives show top-dose activity change, negative = growth inhibition, hits mostly inhibitors; further: potency means the concentration at half of the fitted maximal effect; nearly all actives have a fitted effect of over 55% in size
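Chicken DT40 Tdp1-/- cells complemented with human TDP1, 400 cells/well, exposed to compounds plus 20 nM camptothecin for at least 48 h at 37 C; viability read as ATP content by CellTiter-Glo luminescence.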
DT40 TDP1 no CPT: qHTS for Inhibitors of human tyrosyl-DNA phosphodiesterase 1 (TDP1): qHTS in cells in absence of CPT | 420,000 compounds, 15% hits | DT40 Tdp1-/- hTDP1 cells, no CPT, ATP luminescence, 48 h | Potency, µM (highest dose often 46.2 µM), without a hit: at the top dose activity change, negative = growth inhibition, usual class: inhibitors; further: potency means the concentration at half of the fitted maximal effect; nearly all actives have a fitted effect of over 55% in size
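Readout: luminescence from CellTiter-Glo after 30 min in the dark at RT. Cells: DT40 Tdp1-/- with stable hTDP1, 400/well. Exposure: compounds alone, ≥48 hr, 37 °C.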
Gal4-VP16 FLuc: inhibits Gal4-VP16 luciferase reporter, ROR gamma counter-screen | 310,000 compounds, 3.5% hits | Drosophila S2 Gal4-VP16 UAS-luciferase, luminescence, 20 h | AID 2546 | Potency, µM (doses to about 53.6 µM), for inactives: top-dose activity, negative = inhibition, most hits filed as inhibitors;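 further: Gal4-VP16 expression switched on by copper sulfate through the metallothionein promoter; potency means the concentration at half of the fitted maximal effect; nearly all actives have a fitted effect of over 50% in size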
IL1B secr inh: inflammasome signaling inhibition, IL-1 beta readout. THP-1 LPS/ATP IL-1B secretion, AlphaLISA, 16 h; stronger effect = lower value. activity change, % at 57.5 µM. 360,000 compounds, 4.7% hits. AID 743279; in the data active means activity change below about -50%; inconclusive means mostly about -30% to -49%
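THP-1 cells pretreated 1 hr with compounds (up to 57.5 uM final), then stimulated with LPS (250 ng/mL final) plus ATP (1.25 mM final); secreted IL-1B measured by AlphaLISA after 16 hr, decreased signal indicating inhibition.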
RORgamma inh: blocks mouse ROR gamma transcriptional activity. AID 2551. 310,000 compounds, 5.4% hits. P51450. Potency, µM (doses to about 53.6 µM), inactives show top-dose activity change, negative = inhibition, most hits filed as inhibitors. Drosophila S2 Gal4-RORgamma UAS-luciferase reporter, 20 h; further: potency means the concentration at half of the fitted maximal effect; nearly all actives have a fitted effect of over 60% in size
Target sequence (P51450 whole entry, looked up, the tested form may be a part): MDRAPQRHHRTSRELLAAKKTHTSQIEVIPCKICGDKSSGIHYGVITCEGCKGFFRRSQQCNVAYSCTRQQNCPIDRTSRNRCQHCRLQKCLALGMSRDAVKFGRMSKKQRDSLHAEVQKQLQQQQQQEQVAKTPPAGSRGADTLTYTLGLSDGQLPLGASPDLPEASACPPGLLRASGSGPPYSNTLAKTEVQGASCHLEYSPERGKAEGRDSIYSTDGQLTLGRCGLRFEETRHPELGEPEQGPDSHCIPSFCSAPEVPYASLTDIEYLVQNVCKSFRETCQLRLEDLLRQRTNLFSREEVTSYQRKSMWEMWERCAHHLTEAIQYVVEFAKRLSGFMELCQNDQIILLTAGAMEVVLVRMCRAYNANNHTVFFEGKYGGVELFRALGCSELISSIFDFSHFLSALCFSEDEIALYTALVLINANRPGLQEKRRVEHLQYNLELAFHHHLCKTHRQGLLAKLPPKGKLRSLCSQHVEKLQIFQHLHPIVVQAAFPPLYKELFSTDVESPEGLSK
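In this cell-based reporter format, copper sulfate (700 uM final) drives Gal4–ROR gamma fusion expression from a metallothionein promoter in Drosophila Schneider cells; compounds preincubated 1 hr, reporter read after 20 hr at ambient temperature.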
Active calls of the source: *; ? = inconclusive; nt = no result given; [ ] = dose if it differs, or a comment. Unless noted, the call rests on the fitted dose curve; in most records, active means well fitted curve in the direction sought with a large enough effect; inconclusive means small, poorly fitted or top-dose-only effect, or another doubt; inactive means no such curve, though single readings can be large; an effect the other way counts as inactive or inconclusive. Unless noted, on the % scale 0 is the no-effect control and ±100 the full control effect.

SMILES	LDHA block	DT40 TDP1 CPT	DT40 TDP1 no CPT	Gal4-VP16 FLuc	IL1B secr inh	RORgamma inh
COc1ccc(-c2cn3c(n2)sc2cc(C(=O)NCc4ccccc4)ccc23)cc1	-1	?	?	nt	nt	nt
Cc1ccc(-c2nnc(SCc3nc4ccccc4[nH]3)n2Cc2ccco2)cc1	-1	?	?	?	-11	11µM*
O=[N+]([O-])c1cc(NS(=O)(=O)c2ccc(Cl)nc2)ccc1Cl	-15	?	16µM*	nt	-2	nt
C(=C\c1c[nH]c2ccccc12)/c1cc[n+](C2CCCCC2)cc1	nt	-12%	?	nt	nt	nt
CN(CC(=O)Nc1ccccc1Br)C(=O)CCSc1ccc(F)cc1	-4	?	13µM*	nt	1	nt
Cc1ccc(S(=O)(=O)N(C)C)cc1NC(=O)COc1ccc2cc(Br)ccc2c1	0	nt	nt	nt	nt	nt
CC(C)Cc1nnc(NC(=O)c2ccc3ccn(C)c3c2)s1	-3	nt	nt	nt	nt	nt
COc1cc2c(cc1OC)CN(Cc1cc(=O)n3cc(C)ccc3n1)CC2	8	-5%	?	3%	2	-13%[10 µM]
Cc1ccc(NC(=O)CC2C(=O)Nc3nc(-c4ccccc4)nn32)cc1C (stereo not drawn)	5	nt	nt	nt	nt	nt
CCOC(=O)[C@H]1[C@H]2COc3ccc(C)cc3[C@@H]2N2C(=O)CN(Cc3ccccc3)C(=O)[C@@]12C	-1	?	?	nt	?	nt
CN(Cc1ccccc1)Cc1c(O)ccc2ccccc12	-1	?	-15%	-6%	-9	-19%
CCOc1ccccc1C(=O)Oc1ccc(OC)cc1	3	nt	nt	nt	nt	nt
CCS(=O)(=O)N1CCN(c2ccc(C(=O)NC3C4CC5CC(C4)CC3C5)cc2[N+](=O)[O-])CC1 (stereo not drawn)	10	8.2µM*	8.2µM*	-19%	4	?
Cc1csc(NC(=O)c2nn(C)c(=O)c3ccccc23)n1	-22	nt	nt	nt	nt	nt
CC(=O)Nc1ccc(NC(=O)c2c(-c3ccccc3Cl)noc2C)cc1	-3	0%	8%	2%	28	8%
Cc1ccc2c(C)c(C(=O)N3CCC(C(N)=O)(N4CCCCC4)CC3)oc2c1C	0	?	21µM*	nt	-9	nt
Nc1ccc2nc3c(=O)n(CCc4ccccc4)c(=O)[nH]c3nc2c1	26	-8%	?	9%	nt	?
O=C(NC(c1ccc(Cl)cc1)c1cc(Cl)c2cccnc2c1O)c1cccnc1 (stereo not drawn)	-2	5.2µM*	4.1µM*	0.71µM*	?	0.71µM*
Cc1ccc(C2CC(c3ccccc3Cl)n3nc(N)nc3N2)cc1 (stereo not drawn)	-3	21µM*	?	-6%	?	-16%
COc1ccccc1N1CCN(Cc2ccc(Br)o2)CC1	?	-7%	-27%	20µM*	6	12%
Cc1ccccc1OCCC(=O)Nc1cc(S(=O)(=O)N2CCCCC2)ccc1N1CCN(C)CC1	-2	?	?	nt	-9	nt
Nc1[nH]c(C(=O)c2ccccc2)c(-c2ccc(Cl)cc2)c1C(=O)NCCc1c[nH]c2ccccc12	5	?	?	nt	0	nt
CCOC(=O)C1=C(O)/C(=C\c2cc(C)n(-c3ccc(F)cc3)c2C)N=C1C	3	?	15µM*	10%	-19	16%
Cc1nn(C(C)C)c(C)c1CN1CCC(C(=O)Nc2cccc(-c3cccc(F)c3)c2)CC1	0	23µM*	?	-19%	-52*	?
O=C(Cc1cccs1)Nc1nnc(SCc2ccc(C(F)(F)F)cc2)s1	-7	15µM*	?	-13%	21	10µM*
SMILES	LDHA block	DT40 TDP1 CPT	DT40 TDP1 no CPT	Gal4-VP16 FLuc	IL1B secr inh	RORgamma inh
Oc1ccc(/C=N/n2c(-c3ccco3)csc2=Nc2cccnc2)c(O)c1	2	12µM*	15µM*	-28%	21	7%
O=C(c1ccco1)N1c2ccccc2Sc2ccccc21	-3	?	?	-7%	-50*	-5%
NNC(=O)c1sc2nc(N3CCOCC3)c3c(c2c1N)CCCC3	0	-29%	?	12%	-12	-16%
COc1ccc(C2=NOC(Cn3nc(C(=O)NCC4CC4)cc3-c3ccccc3)C2)cc1 (stereo not drawn)	-9	21µM*	?	nt	5	nt
O=C(CN1CCN(S(=O)(=O)c2ccc(F)cc2)CC1)Nc1ccc2c(c1)OCCO2	-9	-1%	-25%	-3%	-2	-2%
CCc1nc2ccc(C(=O)Nc3cc(-c4ccccc4)ccc3OC)cn2c1N(CC)CCN(C)C	-4	16µM*	18µM*	nt	-14	nt
O=C(Nc1nnc(COc2ccccc2F)s1)Nc1ccccc1F	-2	?	21µM*	-4%	-10	27%
Cc1ccc2nc3c(c(Nc4cccc(O)c4)c2c1)CCC3	-1	?	?	3%	118	36%
Nc1ccc(C(=O)C(=O)c2ccc(N)cc2)cc1	-14	-6%	-12%	-7%	-30	30%
Nc1[nH]c(C(=O)c2ccccc2)c(-c2ccc(F)cc2)c1C(=O)NCCc1c[nH]c2ccccc12	0	?	23µM*	nt	?	nt
COc1ccc(C(=O)N2CCCC(c3nc(SCc4ccccn4)ncc3C)C2)cc1F (stereo not drawn)	nt	9.2µM*	7.3µM*	nt	nt	nt
CCOc1ccc2nc3cc(NCc4ccc(OC)cc4)ccc3c(N)c2c1	7	15µM*	21µM*	?	-9	34%
COc1ccc(-c2cc(-c3ccccc3)c(C#N)c(SCC(=O)Nc3ncc(C)s3)n2)cc1	-4	-20%	?	9%	5	20%
Cc1ccc(NC(=O)c2cc(-c3ccco3)nc3ccccc23)cc1S(=O)(=O)N1CCOCC1	-4	?	29µM*	-12%	5	-9%
Cc1cnc2c(S(=O)(=O)NCC3CC3)cccc2c1	-1	nt	nt	nt	nt	nt
Cc1ccc(C)c(NC(=S)NC(NC(=O)/C=C/c2ccccc2)C(Cl)(Cl)Cl)c1 (stereo not drawn)	4	?	23µM*	11µM*	?	5µM*
O=C(NCCc1c[nH]c2ccc(Cl)cc12)c1cccc(Cl)c1	1	nt	nt	nt	nt	nt
O=C(/C=C/c1ccc[nH]1)c1ccc(F)cc1	-3	-28%	-10%	-18%	-2	36%
COc1c(C)cc(N)cc1C	10	nt	nt	nt	nt	nt
COc1ccc(NC(=O)Nc2ccc(F)cc2)cn1	-2	16µM*	7.3µM*	-22%	-3	0%
NC(=O)c1cccnc1Oc1ccc(Cl)cc1	-5	8%	-22%	8%	-2	1%
C/C(=N\Nc1nnc2c3ccccc3n(C)c2n1)c1ccc(C)o1	-4	-18%	?	5%	-65*	-40%
